Reference: PubChem BioAssay (NCI)
Compounds without any hit were thinned out: in the full panel of roughly 83,000, 20% have a hit.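 Single-concentration screen, 48 h exposure, 96-well plates. Endpoint: percent growth. Below 10 = active.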 Activity calls are given as the source filed them.

Assays:
Experiment in all cases: NCI-60 one-dose screen, 48 h (100 = growth as untreated, 0 = no growth, -100 = all killed)
Conditions in all cases: 10 µM unless noted
NCI-H23 lung = test system: NCI-H23 lung
NCI-H226 lung = test system: NCI-H226 lung
NCI-H322M lung = test system: NCI-H322M lung
HOP-62 NSCLC = test system: HOP-62 NSCLC
NCI-H460 lung = test system: NCI-H460 lung
HOP-92 NSCLC = test system: HOP-92 NSCLC
NCI-H522 lung = test system: NCI-H522 lung
A549/ATCC NSCLC = test system: A549/ATCC NSCLC
786-0 renal = test system: 786-0 renal
COLO 205 colon = test system: COLO 205 colon

Measured: growth

CCCSc1nc(NCCc2c[nH]c3ccccc23)c(C#N)c(-c2ccc(OC)cc2)n1
inactive: NCI-H23 lung 73.7% | NCI-H226 lung 50.7% | NCI-H322M lung 89% | HOP-62 NSCLC 64.5% | NCI-H460 lung 19% | HOP-92 NSCLC 64.7% | NCI-H522 lung 43.8% | A549/ATCC NSCLC 53.3% | 786-0 renal 31.9% | COLO 205 colon 61.3%

CC1=C(C(=O)OCc2ccccc2)C(c2ccc(-n3cncn3)cc2)n2c(nc3ccccc32)N1 (stereo not given)
inactive: NCI-H23 lung 86% | NCI-H226 lung 77.6% | NCI-H322M lung 83.5% | HOP-62 NSCLC 64.6% | NCI-H460 lung 28.1% | HOP-92 NSCLC 73.9% | NCI-H522 lung 19.3% | A549/ATCC NSCLC 60.1% | 786-0 renal 69.2% | COLO 205 colon 37.9%

CN(C)CCn1c2ccccc2c2nc3cc4ccccc4cc3nc21
active: NCI-H460 lung -52.1% | A549/ATCC NSCLC -68% | 786-0 renal -44.3%
inactive: NCI-H23 lung 16.6% | NCI-H226 lung 26.8% | NCI-H322M lung 29.6% | HOP-62 NSCLC 38.3% | HOP-92 NSCLC 43.4% | NCI-H522 lung 27.5% | COLO 205 colon 17.1%

O=C(COc1ccc(NC(=O)Nc2ccc(Cl)c(Cl)c2)cc1)N=Nc1c(O)[nH]c2ccc([N+](=O)[O-])cc12
active: NCI-H460 lung 3.51%
inactive: NCI-H23 lung 62.1% | NCI-H226 lung 90.1% | NCI-H322M lung 85.3% | HOP-62 NSCLC 76.4% | HOP-92 NSCLC 94% | NCI-H522 lung 61.1% | A549/ATCC NSCLC 62.4% | 786-0 renal 53.7% | COLO 205 colon 14.3%

COc1cc(CNC(=O)/C=C/c2ccc3c(c2)OCO3)ccc1OCc1cn(-c2ccc([N+](=O)[O-])cc2)nn1
inactive: NCI-H23 lung 88.8% | NCI-H226 lung 60.6% | NCI-H322M lung 91.5% | HOP-62 NSCLC 77.8% | NCI-H460 lung 94.6% | HOP-92 NSCLC 96.7% | NCI-H522 lung 84.9% | A549/ATCC NSCLC 91.6% | 786-0 renal 90.6% | COLO 205 colon 118%

CCN(CC)c1ccnc(CNCCSC(c2ccccc2)(c2ccccc2)c2ccc(OC)cc2)c1
inactive: NCI-H322M lung 21.8%
active: NCI-H23 lung -41.8% | NCI-H226 lung -7.73% | HOP-62 NSCLC -10.2% | NCI-H460 lung -87.3% | HOP-92 NSCLC -30% | NCI-H522 lung -67.8% | A549/ATCC NSCLC 2.36% | 786-0 renal -50.8% | COLO 205 colon -74%

COc1ccc(C(=O)/C=C/c2c(F)cccc2Cl)cc1S(N)(=O)=O
active: NCI-H23 lung -16% | HOP-62 NSCLC 2.33% | NCI-H460 lung 3.49% | HOP-92 NSCLC 9.66% | NCI-H522 lung -61.1% | A549/ATCC NSCLC 8.28% | 786-0 renal 0.405% | COLO 205 colon -84.7%
inactive: NCI-H226 lung 22.2% | NCI-H322M lung 17.4%

COc1cc(-c2nc3cc(Cl)c(Cl)cc3[nH]2)ccc1OCc1nnc(-c2cccs2)o1
inactive: NCI-H23 lung 47.4% | NCI-H226 lung 54.7% | NCI-H322M lung 75.3% | HOP-62 NSCLC 77.8% | NCI-H460 lung 38.8% | HOP-92 NSCLC 69% | NCI-H522 lung 51.8% | A549/ATCC NSCLC 11.7% | 786-0 renal 85.8% | COLO 205 colon 81.9%

CC(=O)Oc1ccccc1C(=O)[Se]C(=NC1CCCCC1)NC1CCCCC1
active: NCI-H23 lung -79.9% | NCI-H226 lung -88.1% | NCI-H322M lung -82.7% | HOP-62 NSCLC -87% | NCI-H460 lung -41.6% | HOP-92 NSCLC -13.6% | NCI-H522 lung -89.1% | A549/ATCC NSCLC 0.226% | 786-0 renal -93.4% | COLO 205 colon -70.6%

CN1C(=O)/C(=C/c2ccc(C(=O)Nc3ncc(Cc4ccc(Cl)cc4Cl)s3)cc2)SC1=S
inactive: NCI-H23 lung 42.8% | NCI-H226 lung 51.8% | NCI-H322M lung 47.1% | HOP-62 NSCLC 59.3% | NCI-H460 lung 46.2% | HOP-92 NSCLC 64.4% | NCI-H522 lung 19.2% | A549/ATCC NSCLC 42.7% | 786-0 renal 53.3% | COLO 205 colon 27.6%

CC(C)c1ccc2c(N)c(C(=O)Nc3ccc(C(F)(F)F)cn3)sc2n1
inactive: NCI-H23 lung 43.5% | NCI-H226 lung 22.9% | NCI-H322M lung 86.3% | HOP-62 NSCLC 57.7% | NCI-H460 lung 61.6% | HOP-92 NSCLC 65.1% | NCI-H522 lung 63.2% | A549/ATCC NSCLC 66.9% | 786-0 renal 64.3% | COLO 205 colon 93.1%

Cc1cc(N=C2NC(=O)CS2)n[nH]1
inactive: NCI-H23 lung 110% | NCI-H226 lung 132% | NCI-H322M lung 95.5% | HOP-62 NSCLC 116% | NCI-H460 lung 113% | HOP-92 NSCLC 115% | NCI-H522 lung 103% | A549/ATCC NSCLC 109% | 786-0 renal 103% | COLO 205 colon 108%

Cn1cc(-c2nc(N)nnc2-c2c[nH]c3ccc(F)cc23)c2cccnc21
inactive: NCI-H23 lung 35.2% | NCI-H226 lung 38% | NCI-H322M lung 56.2% | HOP-62 NSCLC 20% | NCI-H460 lung 11.6% | HOP-92 NSCLC 46.5% | NCI-H522 lung 36.6% | A549/ATCC NSCLC 43.8% | 786-0 renal 52.5% | COLO 205 colon 53.5%

CC(=O)Oc1ccc(/C=C/C(=O)N[C@@H](Cc2ccccc2)C(O)C(=O)NCc2ccccc2)cc1OC(C)=O (stereo not given in full)
inactive: NCI-H23 lung 93.3% | NCI-H226 lung 102% | NCI-H322M lung 83.4% | HOP-62 NSCLC 95.2% | NCI-H460 lung 56% | HOP-92 NSCLC 90% | NCI-H522 lung 17.2% | A549/ATCC NSCLC 87.7% | 786-0 renal 81.6% | COLO 205 colon 91.1%

Cc1cc(C)cc(C(=O)Nc2cccc(-c3cn(-c4ccc(S(N)(=O)=O)cc4)nn3)c2)c1
inactive: NCI-H226 lung 15.9% | NCI-H322M lung 68.5% | NCI-H460 lung 41.4% | NCI-H522 lung 61.7% | A549/ATCC NSCLC 62.2% | COLO 205 colon 141%
active: NCI-H23 lung 0.645% | HOP-62 NSCLC -18.3% | HOP-92 NSCLC -56.2% | 786-0 renal -66.3%

O=c1[nH]c2ccccc2cc1CSc1nccc(-c2ccc3ccccc3c2)n1
inactive: NCI-H23 lung 77.8% | NCI-H226 lung 70.4% | NCI-H322M lung 96% | HOP-62 NSCLC 71.5% | NCI-H460 lung 77% | HOP-92 NSCLC 68.5% | NCI-H522 lung 49.6% | A549/ATCC NSCLC 56.8% | 786-0 renal 78.3% | COLO 205 colon 83.3%

CN(C)CCOc1ccc(C(=O)C2[C@H](c3ccc(Cl)cc3)[C@@H](c3ccccc3)NC23C(=O)Nc2ccc(Br)cc23)cc1 (stereo not given in full)
inactive: NCI-H226 lung 43.7% | NCI-H322M lung 53.7% | HOP-62 NSCLC 75.9% | HOP-92 NSCLC 23.5%
active: NCI-H23 lung -2.68% | NCI-H460 lung -78.1% | NCI-H522 lung -2.86% | A549/ATCC NSCLC 4.59% | 786-0 renal -72.5% | COLO 205 colon -69%

S=C(NCCc1ccccc1)Nc1ccc(OCc2nc3ccccc3[nH]2)cc1
inactive: NCI-H23 lung 104% | NCI-H226 lung 108% | NCI-H322M lung 100% | HOP-62 NSCLC 103% | NCI-H460 lung 108% | HOP-92 NSCLC 100% | NCI-H522 lung 101% | A549/ATCC NSCLC 101% | 786-0 renal 105% | COLO 205 colon 109%

CN1CCN(c2ccc(C(=O)/C=C/c3ccc(Br)cc3)cc2)CC1
inactive: NCI-H23 lung 52.4% | NCI-H226 lung 12.6% | NCI-H322M lung 62.8% | HOP-62 NSCLC 22.1% | NCI-H460 lung 64.4% | HOP-92 NSCLC 13.2% | NCI-H522 lung 52.8% | 786-0 renal 19.5%
active: A549/ATCC NSCLC 7.46% | COLO 205 colon -14.7%

C/C(=N\N=C\c1cc([N+](=O)[O-])ccc1Cl)c1ccc2c(c1)Nc1ccccc1S2
inactive: NCI-H23 lung 54.7% | NCI-H226 lung 53% | NCI-H322M lung 37.3% | HOP-62 NSCLC 15.7% | HOP-92 NSCLC 54.1% | NCI-H522 lung 60.3% | A549/ATCC NSCLC 29.3% | 786-0 renal 21.1% | COLO 205 colon 61.3%
active: NCI-H460 lung 9.18%

COc1cc(NC(=O)c2cccc(C3CCc4c(cc(OC)c(OC)c4OC)O3)c2)cc(OC)c1OC (stereo not given)
inactive: NCI-H23 lung 36.9% | NCI-H226 lung 21.4% | NCI-H322M lung 39.2% | HOP-62 NSCLC 30.6% | NCI-H460 lung 29.1% | HOP-92 NSCLC 52.4% | A549/ATCC NSCLC 19.5% | 786-0 renal 24.3%
active: NCI-H522 lung -9.86% | COLO 205 colon 3.7%

CC(=O)N1CCN(Cc2ccc3c(NNC(=O)c4cnccn4)nc4cc(F)ccc4n23)CC1
inactive: NCI-H23 lung 34.3% | NCI-H322M lung 32.7% | HOP-62 NSCLC 15.4% | HOP-92 NSCLC 56.1% | NCI-H522 lung 57.2% | A549/ATCC NSCLC 25.4%
active: NCI-H226 lung 8.73% | NCI-H460 lung 9.64% | 786-0 renal 0.0554% | COLO 205 colon 9.92%

COc1ccc2[nH]cc(-c3nc(N)nnc3-c3cn(C)c4ncccc34)c2c1
inactive: NCI-H23 lung 69.9% | NCI-H226 lung 66.4% | NCI-H322M lung 69.6% | HOP-62 NSCLC 62.4% | NCI-H460 lung 25% | HOP-92 NSCLC 81.2% | NCI-H522 lung 34.3% | A549/ATCC NSCLC 51.2% | 786-0 renal 64.2% | COLO 205 colon 44.5%

COc1ccc(N2N=C(c3ccc4c(c3)OCO4)CC2c2cccc(NC(=O)CCCNS(=O)(=O)c3ccc(F)cc3)c2)cc1 (stereo not given)
active: NCI-H522 lung -7.84%
inactive: NCI-H23 lung 73.7% | NCI-H226 lung 67.2% | NCI-H322M lung 76.1% | HOP-62 NSCLC 82.4% | NCI-H460 lung 50.6% | HOP-92 NSCLC 90.4% | A549/ATCC NSCLC 49.1% | 786-0 renal 62.5% | COLO 205 colon 65.3%

Cc1cc2c(cc1Cl)C(=O)/C(=C/c1ccc(F)cc1)O2
inactive: NCI-H23 lung 85.8% | NCI-H226 lung 84.3% | NCI-H322M lung 99.6% | HOP-62 NSCLC 93.7% | NCI-H460 lung 105% | HOP-92 NSCLC 93.4% | NCI-H522 lung 65.8% | A549/ATCC NSCLC 103% | 786-0 renal 89.8% | COLO 205 colon 119%

O=C1Nc2ccc([N+](=O)[O-])cc2C1=Nc1ccccc1
inactive: NCI-H23 lung 106% | NCI-H226 lung 102% | NCI-H322M lung 96.1% | HOP-62 NSCLC 114% | NCI-H460 lung 109% | HOP-92 NSCLC 118% | NCI-H522 lung 110% | A549/ATCC NSCLC 130% | 786-0 renal 102% | COLO 205 colon 108%

C/C(=N\N=C1/C(=O)Nc2ccccc21)c1ccc2c(c1)Nc1ccccc1S2
inactive: NCI-H23 lung 34.8% | NCI-H226 lung 56.3% | NCI-H322M lung 71.3% | HOP-62 NSCLC 82.9% | NCI-H460 lung 43.8% | HOP-92 NSCLC 82.7% | NCI-H522 lung 43.7% | A549/ATCC NSCLC 66.9% | 786-0 renal 71.4% | COLO 205 colon 52.6%
